Experimental data taken from the supplement of paper PMC8728848.
Shown is part of a subset that was picked to be rich in the strongest signals.

Legend:
Test in all cases: glycan array binding signal (z-score within array); higher = stronger binding
Settings in all cases: glycan notation: IUPAC condensed, linker removed
[1] = target: Fuc(a1-2)Gal(b1-3)GlcNAc(b1-3)Gal(b1-4)Glc
Outline: (§1)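 Arrays were curated from the Consortium for Functional Glycomics database, 3228 in total, and kept only where the protein sequence was available. Binding is expressed as a within-array Z-score. This score was averaged across arrays of the same protein sequence at different concentrations or buffers and across linkers, and negative values can be read as non-binding.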

[2] = target: Fuc(a1-2)Gal(b1-3)GlcNAc6S
Outline: as §1

[3] = target: Fuc(a1-2)Gal(b1-3)[Fuc(a1-4)]GlcNAc
Outline: as §1

[4] = target: Fuc(a1-2)Gal(b1-4)Fuc(a1-3)]GlcNAc(b1-2)Man(a1-3)[Fuc(a1-2)Gal(b1-4)[Fuc(a1-3)]GlcNAc(b1-2)Man(a1-6)]Man(b1-4)GlcNAc(b1-4)GlcNAc
Outline: as §1

[5] = target: Fuc(a1-2)Gal(b1-4)GlcNAc(b1-3)[Fuc(a1-2)Gal(b1-4)GlcNAc(b1-6)]GalNAc
Outline: as §1

[6] = target: Fuc(a1-2)Gal(b1-4)[Fuc(a1-3)]GlcNAc(b1-3)Gal(b1-4)[Fuc(a1-3)]GlcNAc
Outline: as §1

[7] = target: Fuc(a1-2)[Gal(a1-3)]Gal(b1-4)GlcNAc(b1-2)Man(a1-3)[Fuc(a1-2)[Gal(a1-3)]Gal(b1-4)GlcNAc(b1-2)Man(a1-6)]Man(b1-4)GlcNAc(b1-4)[Fuc(a1-6)]GlcNAc
Outline: as §1

[8] = target: Fuc(a1-3)[Gal(b1-4)]GlcNAc(b1-3)Gal(b1-4)[Fuc(a1-3)]GlcNAc(b1-3)Gal(b1-4)[Fuc(a1-3)]GlcNAc
Outline: as §1

[9] = target: Fuc(a1-3)[Gal(b1-4)]GlcNAc(b1-3)GalNAc
Outline: as §1

[10] = target: Gal(a1-3)Gal(b1-3)GlcNAc(b1-2)Man(a1-3)[Gal(a1-3)Gal(b1-3)GlcNAc(b1-2)Man(a1-6)]Man(b1-4)GlcNAc(b1-4)GlcNAc
Outline: as §1

[11] = target: Gal(a1-3)Gal(b1-3)GlcNAc(b1-3)GalNAc
Outline: as §1

[12] = target: Gal(a1-3)Gal(b1-4)GlcNAc(b1-3)GalNAc
Outline: as §1

[13] = target: Gal(a1-3)Gal(b1-4)[Fuc(a1-3)]GlcNAc(b1-2)Man(a1-3)[Gal(a1-3)Gal(b1-4)[Fuc(a1-3)]GlcNAc(b1-2)Man(a1-6)]Man(b1-4)GlcNAc(b1-4)GlcNAc
Outline: as §1

[14] = target: Gal(a1-4)Gal(b1-4)GlcNAc(b1-3)Gal(b1-4)Glc
Outline: as §1

Gal(a1-4)GlcNAc = target: Gal(a1-4)GlcNAc
Outline: as §1

Gal(b1-2)Gal = target: Gal(b1-2)Gal
Outline: as §1

[15] = target: Gal(b1-3)GlcNAc(b1-2)Man(a1-3)[Gal(b1-3)GlcNAc(b1-2)Man(a1-6)]Man(b1-4)GlcNAc(b1-4)GlcNAc
Outline: as §1

[16] = target: Gal(b1-3)GlcNAc(b1-3)Gal(b1-4)GlcNAc(b1-3)Gal(b1-4)GlcNAc(b1-2)[Gal(b1-3)GlcNAc(b1-3)Gal(b1-4)GlcNAc(b1-3)Gal(b1-4)GlcNAc(b1-6)]Man(a1-6)[Gal(b1-3)GlcNAc(b1-3)Gal(b1-4)GlcNAc(b1-3)Gal(b1-4)GlcNAc(b1-2)Man(a1-3)]Man(b1-4)GlcNAc(b1-4)[Fuc(a1-6)]GlcNAc
Outline: as §1

Gal(b1-3)GlcNAc6S = target: Gal(b1-3)GlcNAc6S
Outline: as §1

[17] = target: Gal(b1-3)[Fuc(a1-4)]GlcNAc(b1-6)GalNAc
Outline: as §1

[18] = target: Gal(b1-4)GlcNAc(b1-2)Man(a1-3)[GlcNAc(b1-4)][Gal(b1-4)GlcNAc(b1-2)Man(a1-6)]Man(b1-4)GlcNAc(b1-4)GlcNAc
Outline: as §1

[19] = target: Gal(b1-4)GlcNAc(b1-2)[Gal(b1-4)GlcNAc(b1-4)]Man(a1-3)[GlcNAc(b1-4)][Gal(b1-4)GlcNAc(b1-2)Man(a1-6)]Man(b1-4)GlcNAc(b1-4)GlcNAc
Outline: as §1

[20] = target: Gal(b1-4)GlcNAc(b1-2)[Gal(b1-4)GlcNAc(b1-6)]Man(a1-6)[GlcNAc(b1-4)][Gal(b1-4)GlcNAc(b1-2)Man(a1-3)]Man(b1-4)GlcNAc(b1-4)GlcNAc
Outline: as §1

[21] = target: Gal(b1-4)GlcNAc(b1-3)Gal(b1-4)GlcNAc
Outline: as §1

[22] = target: Gal(b1-4)GlcNAc(b1-3)Gal(b1-4)GlcNAc(b1-3)Gal(b1-4)GlcNAc(b1-3)Gal(b1-4)GlcNAc(b1-2)Man(a1-3)[Gal(b1-4)GlcNAc(b1-3)Gal(b1-4)GlcNAc(b1-3)Gal(b1-4)GlcNAc(b1-3)Gal(b1-4)GlcNAc(b1-2)Man(a1-6)]Man(b1-4)GlcNAc(b1-4)[Fuc(a1-6)]GlcNAc
Outline: as §1

[23] = target: Gal(b1-4)GlcNAc(b1-3)Gal(b1-4)GlcNAc(b1-3)Gal(b1-4)GlcNAc(b1-3)Gal(b1-4)GlcNAc(b1-3)Gal(b1-4)GlcNAc(b1-3)Gal(b1-4)GlcNAc(b1-2)Man(a1-3)[Gal(b1-4)GlcNAc(b1-3)Gal(b1-4)GlcNAc(b1-3)Gal(b1-4)GlcNAc(b1-3)Gal(b1-4)GlcNAc(b1-3)Gal(b1-4)GlcNAc(b1-3)Gal(b1-4)GlcNAc(b1-2)Man(a1-6)]Man(b1-4)GlcNAc(b1-4)GlcNAc
Outline: as §1

[24] = target: Gal(b1-4)GlcNAc(b1-3)Gal(b1-4)GlcNAc(b1-6)[Gal(b1-3)]GalNAc
Outline: as §1

[25] = target: Gal3S(b1-4)[Fuc(a1-3)]Glc6S
Outline: as §1

Gal6P(b1-4)GlcNAc = target: Gal6P(b1-4)GlcNAc
Outline: as §1

GalNAc(a1-3)GalNAc = target: GalNAc(a1-3)GalNAc
Outline: as §1

B1: AntigenI/IIA3VP1 (Streptococcus mutans), C9E3B4 (protein)
chain: AANEADYQAKLTAYQTELARVQKANADAKAAYEAAVAANNAANAALTAENTAIKKRNADAKADYEAKLAKYQADLAKYQKDLADYPVKLKAYEDEQASIKAALAELEKHKNEDGNLTEPSAQNLVYDLEPNANLSLTTDGKFLKASAVDDAFSKSTSKAKYDQKILQLDDLDITNLEQSNDVASSMELYGNFGDKAGWSTTVSNNSQVKWGSVLLERGQSATATYTNLQNSYYNGKKISKIVYKYTVDPKSKFQGQKVWLGIFTDPTLGVFASAYTGQVEKNTSIFIKNEFTFYDEDGKPINFDNALLSVASLNREHNSIEMAKDYSGKFVKISGSSIGEKNGMIYATDTLNFKQGEGGSRWTMYKNSQAGSGWDSSDAPNSWYGAGAIKMSGPNNYVTVGATSATNVMPVSDMPVVPGKDNTDGKKPNIWYSLNGKIRAVNVPKVTKEKPTPPVKPTAPTKPTYETEKPLKPAPVAPNYEKEPTPPTRLEHHHHHH
Which “glycan array binding signal (z-score)” value [1] does the source give for B1 here?
Its value is -1.26.

And the “glycan array binding signal (z-score)” value [2]?
The value was 0.457.

What about the “glycan array binding signal (z-score)” value [3] of the same binder?
Its value is 0.481.

What about the “glycan array binding signal (z-score)” value [4] of the same binder?
Its value is 4.68.

And the “glycan array binding signal (z-score)” value [5]?
Its value is 0.339.

And the “glycan array binding signal (z-score)” value [6]?
The value was 0.17.

What about the “glycan array binding signal (z-score)” value [7] of the same binder?
The value was 3.1.

What about the “glycan array binding signal (z-score)” value [8] of the same binder?
The value was -0.372.

And the “glycan array binding signal (z-score)” value [9]?
Its value is 2.64.

What about the “glycan array binding signal (z-score)” value [10] of the same binder?
Its value is 3.47.

What about the “glycan array binding signal (z-score)” value [11] of the same binder?
Its value is 2.79.

What about the “glycan array binding signal (z-score)” value [12] of the same binder?
Its value is -1.15.

And the “glycan array binding signal (z-score)” value [13]?
Its value is 0.993.

And the “glycan array binding signal (z-score)” value [14]?
The value was -0.067.

And the “glycan array binding signal (z-score)” value (Gal(a1-4)GlcNAc)?
The value was -0.879.

What about the “glycan array binding signal (z-score)” value (Gal(b1-2)Gal) of the same binder?
The value was -0.551.

What about the “glycan array binding signal (z-score)” value [15] of the same binder?
The value was 0.099.

What about the “glycan array binding signal (z-score)” value [16] of the same binder?
Its value is 5.61.

What about the “glycan array binding signal (z-score)” value (Gal(b1-3)GlcNAc6S) of the same binder?
The value was 0.094.

And the “glycan array binding signal (z-score)” value [17]?
The value was 3.1.

What about the “glycan array binding signal (z-score)” value [18] of the same binder?
Its value is -0.555.

And the “glycan array binding signal (z-score)” value [19]?
Its value is -0.31.

And the “glycan array binding signal (z-score)” value [20]?
Its value is -0.581.

What about the “glycan array binding signal (z-score)” value [21] of the same binder?
Its value is -0.087.

And the “glycan array binding signal (z-score)” value [22]?
The value was 3.27.

What about the “glycan array binding signal (z-score)” value [23] of the same binder?
The value was 3.91.

And the “glycan array binding signal (z-score)” value [24]?
The value was -0.398.

What about the “glycan array binding signal (z-score)” value [25] of the same binder?
Its value is 3.68.

And the “glycan array binding signal (z-score)” value (Gal6P(b1-4)GlcNAc)?
The value was -1.28.

What about the “glycan array binding signal (z-score)” value (GalNAc(a1-3)GalNAc) of the same binder?
The value was 0.327.
